Only some compounds are listed: those with a hit (about 19% of all), similar ones and a draw of the others.
DT40 TDP1 CPT = qHTS for Inhibitors of human tyrosyl-DNA phosphodiesterase 1 (TDP1): qHTS in cells in presence of CPT; chicken DT40 Tdp1-/-;hTDP1 cells + 20 nM CPT, ATP luminescence, 48 h; Potency, µM (titrated, usually from 46.2 µM), hits mostly inhibitors; actives 12% (n = 420,000); note: nearly all actives have a fitted effect of over 55% in size
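Cell growth measured by CellTiter-Glo luminescence after a minimum 48 h, 37 C compound exposure with 20 nM CPT in Tdp1-knockout DT40 cells stably expressing hTDP1, seeded 400/well; qHTS titration format.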
TDP1 cell noCPT = qHTS for Inhibitors of human tyrosyl-DNA phosphodiesterase 1 (TDP1): qHTS in cells in absence of CPT; AID 686978, 2013; actives 15% (n = 420,000); Potency, µM (top dose mostly 46.2 µM), hits mostly inhibitors; DT40 Tdp1-/- hTDP1 cells, no CPT, ATP luminescence, 48 h; note: nearly all actives have a fitted effect of over 55% in size
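Cells were dispensed at 400 per well, compounds added by pin tool, plates incubated ≥48 hr at 37 °C, then CellTiter-Glo added for 30 min at room temperature before luminescence reading. Line: DT40 Tdp1-/- complemented with hTDP1; camptothecin omitted.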
IL-1B inflam inh = qHTS for Inhibitors of Inflammasome Signaling: IL-1-beta AlphaLISA Primary Screen; THP-1 LPS/ATP IL-1B secretion, AlphaLISA, 16 h; active compounds read low; activity change, % at 57.5 µM; actives 4.7% (n = 360,000); AID 743279, 2014; in the data active = activity change below about -50%; inconclusive = mostly about -30% to -49%
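THP-1 cells pretreated 1 hr with compounds (up to 57.5 uM final), then stimulated with LPS (250 ng/mL final) plus ATP (1.25 mM final); secreted IL-1B measured by AlphaLISA after 16 hr, decreased signal indicating inhibition.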
MCF10A rerep = A quantitative high throughput screen for small molecules that induce DNA re-replication in MCF 10a normal breast cells. actives 2.9% (n = 350,000). Potency, µM (series often up to 46.1 µM), usual class: activators. MCF 10A DNA re-replication, Hoechst nuclear intensity, 48 h. AID 624296, 2012; note: nearly all actives have a fitted effect of over 50% in size
Chronic BCR inh = qHTS Assay to Find Inhibitors of Chronic Active B-Cell Receptor Signaling; ABC-DLBCL IkBa-CBG/CBR reporter, luminescence ratio, 4 h; Potency, µM (series often up to 46.1 µM), usual class: inhibitors; actives 0.05% (n = 340,000); AID 493014, 2011; active = well fitted inhibition curve with a large enough effect in the signal ratio, with a control signal flat, not every such curve was filed as active; inconclusive = small, poorly fitted or top-dose-only effect, or effect the other way, or a change in a side signal; the % refers to the signal ratio
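TMD8 ABC-DLBCL cells carrying doxycycline-inducible green luciferase fused to IkappaBalpha plus unfused red luciferase were exposed to compounds (up to 46 uM) for 4 hrs at 37C. Activity came from the overlap-corrected green/red luminescence ratio.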
SW480 rerep = A quantitative high throughput screen for small molecules that induce DNA re-replication in SW480 colon adenocarcinoma cells; Potency, µM (titrated, usually from 46.1 µM), usual class: activators; actives 1.8% (n = 340,000); SW480 DNA re-replication, Hoechst DNA content imaging, 48 h; note: nearly all actives have a fitted effect of over 55% in size
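Image-based read-out: total Hoechst fluorescence of nuclei (405 nm excitation, 500-530 nm emission), with hits raising the fraction of high-intensity nuclei. SW480 colon cells incubated 48 hr with compounds at 37 C.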
Numbers stand for hits; . = inactive; ? = inconclusive; / = no result shown; ! = not confirmed by another sample; [ ] = another dose, or the depositor's remark. Unless noted, calls come from the whole dose curve; as a rule, active = well fitted curve in the direction sought with a large enough effect; inconclusive = small, poorly fitted or top-dose-only effect, or another doubt; inactive = no such curve, though single readings can be large; an effect the other way counts as inactive or inconclusive.

SMILES	DT40 TDP1 CPT	TDP1 cell noCPT	IL-1B inflam inh	MCF10A rerep	Chronic BCR inh	SW480 rerep
CN(C)/C=C/C(=O)c1ccc(Br)cc1	.	.	.	?	?	.
COc1cc(C#Cc2c(-c3cncn3C)n(C)c3ccc(-c4ccc(OC)nc4)cc23)cc(OC)c1	16µM	?	.	?	?	.
CCCCCC(=O)N1C[C@@H](n2cc(C3CC3)nn2)[C@H](O)C[C@@H]1c1ccc(Cl)cc1	16µM	21µM	.	/	/	/
C=CCn1c(=O)c2c3c(sc2n2c(Nc4ccc(C(=O)OCC)cc4)nnc12)CCCC3	13µM	12µM	.	.	?	13µM
COc1ccc(C(CNC(=O)c2oc3cc(Br)ccc3c2C)N2CCCCC2)cc1 (configuration not stated)	16µM	23µM	.	.	.	.
COc1ccccc1NC(=O)NNC(=O)C(C)Oc1ccc2ccccc2c1 (configuration not stated)	.	.	.	.	?	.
COC(=O)[C@@]12C[C@@H](CC(=O)NCCCCc3ccccc3)C(=O)N(Cc3cccc4ccccc34)C1=CCC(C)(C)C2	?	20.6µM	?	/	/	/
CC(Oc1ccccc1)C(=O)N1CCN(c2ccc(N3CCCCC3)nn2)CC1 (configuration not stated)	.	.	.	.	.	.
c1ccc(CN=C2NN=C(c3cc4ccccc4o3)CS2)cc1	.	.	.	?	.	?
COC(=O)c1c(NC(=O)c2ccc(S(=O)(=O)N3CCCCC3C)cc2)sc2c1CCN(C(C)C)C2 (configuration not stated)	?	?	/	/	.	/
COc1ccc2c(c1)CCc1cnc(-n3ncc(C(=O)NCc4cc(C)no4)c3C3CC3)nc1-2	.[9.04 µM]	.	/	/	/	/
Cc1onc(-c2ccccc2Cl)c1C(=O)Nc1sc2c(c1C(N)=O)CCC(C)C2 (configuration not stated)	.	.	-51	.	.	?
S=C(NN=Cc1ccccn1)N(Cc1ccccn1)Cc1ccccn1	0.65µM	0.92µM	.	13µM	/	5.8µM
CC(Oc1ccc(Br)cc1)C(=O)Nc1ccc(S(=O)(=O)NC2=NCCCCC2)cc1 (configuration not stated)	?	?	.	.	/	.
Cc1ccc(OCC(=O)Nc2cc(S(=O)(=O)N3CCOCC3)ccc2N2CCCC2)cc1	.	?	.	.	.	?
COC(=O)N(C)C[C@H]1OCc2cn(nn2)CCCC(=O)N([C@@H](C)CO)C[C@@H]1C	.	.	.	/	/	/
Cn1ccnc1SCC(=O)c1ccc(F)cc1	.	.	.	.	/	.
O=C(/C=C/Nc1ccccc1)c1ccc(Cl)cc1Cl	.	?	.	.	?	.
N#Cc1c(Nc2ccccc2)[n+]([O-])c2ccc(Cl)cc2[n+]1[O-]	6.5µM	?	.	.	/	2.9µM
COc1ccc(-n2c(=O)cnc3cnc(N4CCOCC4)nc32)cc1	?	.	/	/	/	/
O=C(CCC(=O)N1CCN(c2cccc(Cl)c2)CC1)c1cccs1	?	18µM	.	?	.	.
Cc1nc2cc(NS(=O)(=O)c3c(C)c(C)cc(C)c3C)ccc2s1	20µM	11µM	.	.	?	.[9.22 µM]
Cc1ccccc1NC(=S)NCc1cccs1	.	?	.	.	.	.
CCOc1ccc(NC(=O)Nc2cc3c(cc2N2CCCCC2)n(C)c(=O)n3C)cc1	11.6µM	13µM	/	/	/	/
CNc1ncnc2c1ncn2-c1ccccc1	?	?	.	.	/	?
SMILES	DT40 TDP1 CPT	TDP1 cell noCPT	IL-1B inflam inh	MCF10A rerep	Chronic BCR inh	SW480 rerep
CCOc1ccc(CCNC(=O)CSc2cc(=O)n(CC)c3ccccc23)cc1OCC	?	?	.	.	.	.
Cc1ccc(NC(=O)Cn2c(=O)c3ccccc3n3nncc23)cc1	.	?	/	/	/	/
O=C(N/N=C/c1cccnc1)c1cc(-c2ccccc2)nc2ccccc12	?	?	.	.	.	.
CC1CN(C(=O)CCNS(=O)(=O)c2ccc(Br)cc2)CC(C)O1 (configuration not stated)	.	.	.	.	.	.
COc1ccc(C(=O)Cn2c(Br)nc3c2c(=O)n(C)c(=O)n3C)cc1	13µM	23µM	.	.	.	.
COc1ccc(-c2nc(CSc3nnc(C)n4c3cc3sccc34)c(C)o2)cc1	.	.	/	/	/	/
CCOc1ccc(S(=O)(=O)N2CCN(c3ccccc3OC)CC2)c2cccnc12	?	23µM	.	.	.	.
CCCn1c(C2CCCN2c2nc(-c3cccc(Br)c3)cs2)nc2ccccc21 (configuration not stated)	?	?	.	.	?	.
CC(C)OCCCN(CC(O)c1ccccc1)CC(O)c1ccccc1 (configuration not stated)	?	?	.	.	?	.
Cc1ccc(Cl)cc1-c1cc(C(=O)NCc2cc(C(F)(F)F)cc(C(F)(F)F)c2)[nH]n1	?	21µM	?	/	/	/
COC(=O)c1c(-c2c(Cl)cccc2Cl)noc1NC(=O)NN1CCCCC1	?	16µM	/	?	.	.
CC(C)c1c(C(=O)N/N=C2\CCc3ccccc32)nnn1-c1nonc1N	.	.	.	.	.	.
CCOc1ccccc1N1CC(C(=O)NNC(=O)c2cc(OC)c(OC)c(OC)c2)CC1=O (configuration not stated)	.	3.66µM	.	.	.	.
Cc1ccc(S(=O)(=O)Nc2ccc3nc(-c4cccn4C)[nH]c3c2)cc1	?	?	-50.0	.	?	.
Nc1ccc(C(=O)N2CCN(S(=O)(=O)c3ccc4c(c3)OCCCO4)CC2)cc1[N+](=O)[O-]	?	?	.	.	?	.
O=C(OC1C2CCC1C1CN(CCc3ccccc3)CC12)c1ccccc1 (configuration not stated)	?	16.4µM	-67.3	.	.	?
CCCCCCN1C[C@H](O)[C@@H](n2cc(C3CC3)nn2)C[C@@H]1c1ccccc1	?	23µM	.	/	/	/
O=C(CN1C(=O)CCC1=O)Nc1cccc(NC(=O)CN2C(=O)CCC2=O)c1	.	.	.	.	.	.
CCCOc1nc(N)c(C#N)c(-c2ccccc2F)c1C#N	16µM	?	.	.	.	.
COc1ccc(Oc2c(Cl)cnn(-c3ccc(F)cc3)c2=O)cc1	?	?	-112	.	.	?
Cc1sc2ncn(CC(=O)N3CCN(c4ccccn4)CC3)c(=O)c2c1S(=O)(=O)N1CCC(C)CC1	.	.	.	.	.	.
CCOC(=O)c1cc(C(C)(C)C)oc1CN	.	?	.	.	.	.
CN1C(C(=O)c2ccccc2)=C(NC(=O)c2ccccc2Br)c2ccccc2S1(=O)=O	11.6µM	6.51µM	/	/	/	/
CC(Sc1ccc(S(=O)(=O)N(C)C)cn1)C(=O)NC1CCCC1 (configuration not stated)	.	.	.	.	.	.
Cc1cc(C)c(CSc2ncc(-c3ccc([N+](=O)[O-])cc3)[nH]2)c(C)c1	16µM	10µM	-59	18µM	?	?
C[C@@]12CC[C@@H](C3=C(CCC3)C1)N2c1ccccc1	.	?	.	/	/	/

Assay outcomes from PubChem BioAssay.
